# Screening results from PubChem.
# Shown are actives, neighbours in structure and some others; about 1.1% of the full set was active somewhere.
# BJeLR lethal: kills HRASV12-expressing BJeLR cells; BJeLR (HRASV12) viability, CellTiter-Glo ATP luminescence, 48 h; inhibition, % (test concentration not listed); 300,000 compounds, 0.17% hits; in the data active = inhibition above about 50%
# PfHsp40 yeast: compounds rescuing yeast from Plasmodium falciparum HSP40 toxicity; 340,000 compounds, 0.68% hits; AID 504582; S. cerevisiae expressing PfHsp40, growth rescue, ATP luminescence; growth rescue, % at 12.5 µM; in the data active = growth rescue above about 28%, passing the limit was not always enough;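 note: yeast W303a lacking pdr1 and pdr3 grown in galactose medium; growth measured after three days at 30 °C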
# Yp Topo-I inh: Y. pestis Topo-I inhibition via cleavage products | Y. pestis Topo-I cleavage product accumulation, plate reader | activity, % at 10 µM | 360,000 compounds, 0.064% hits | AID 504884; in the data active = activity above about 50%, passing the limit was not always enough
# SARS 3CLpro inh: SARS-CoV 3CLpro protease inhibition | P0C6X7 | recombinant SARS-CoV 3CLpro, quenched FRET peptide cleavage | inhibition, % at 6 µM | 290,000 compounds, 0.14% hits | AID 1706; in the data active = inhibition above about 12%
# Mtb BioA inh: blocks M. tuberculosis BioA enzyme activity. 360,000 compounds, 0.096% hits. inhibition, % at 9.99 µM. purified M. tuberculosis BioA enzyme, plate reader; in the data active = inhibition above about 40%
# MazF activator: increases E. coli MazEF RNase cleavage of RNA; P0AE70; FAM/BHQ RNA-DNA oligo cleavage fluorescence, 5 h; activation, % at 20 µM; 350,000 compounds, 0.32% hits; in the data active = activation above about 50%
# Target sequence (P0AE70 whole entry, looked up): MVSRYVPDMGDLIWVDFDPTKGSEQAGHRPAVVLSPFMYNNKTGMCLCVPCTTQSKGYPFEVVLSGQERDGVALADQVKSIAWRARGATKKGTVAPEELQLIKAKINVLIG
# An asterisk follows results filed as active; . = no result given.
SMILES,BJeLR lethal,PfHsp40 yeast,Yp Topo-I inh,SARS 3CLpro inh,Mtb BioA inh,MazF activator
N#C/C(=C\c1ccc([N+](=O)[O-])o1)c1nc2ccccc2[nH]1,44,.,.,0,.,-20
C[C@@H]1CCCCO[C@H](CN(C)Cc2ccc3c(c2)OCO3)[C@@H](C)CN([C@H](C)CO)C(=O)c2cc(NC(=O)C3CCCCC3)ccc2O1,.,.,.,.,-1,.
Cn1cccc1/C=C1\SC(=O)N(c2ccc(O)cc2)C1=O,-5,0,-4,5,-2,262*
O=C(COc1ccc(-c2nnco2)cc1)NC1CCS(=O)(=O)C1 (stereo not drawn),.,31*,2,.,11,-14
COc1ccc(NC(=O)CSCC(=O)N(C)CC(=O)Nc2ccc(Cl)c(C(F)(F)F)c2)cc1,3,0,16,.,3,1
CCOC(=O)N1C2C=CC(C2)N1C(=O)OCC,.,0,4,.,-1,157*
CC1(C)CC(=O)c2c(nc(SCC(=O)Nc3nsc(-c4ccccc4)n3)c(C#N)c2-c2ccccc2)C1,59*,0,4,4,-1,-48
Cc1ccc(S(=O)(=O)N(C)C[C@@H]2OCCCC[C@H](C)Oc3ccc(NC(=O)Cc4ccccc4)cc3C(=O)N([C@@H](C)CO)C[C@H]2C)cc1,.,.,.,.,1,.
C[C@H](NC(=O)C[C@@H]1CC[C@H](NC(=O)Nc2ccc3c(c2)OCO3)[C@@H](CO)O1)c1ccccc1,.,.,.,.,-1,.
C[C@H](CO)N1C[C@H](C)[C@@H](CN(C)Cc2ccc(Cl)c(Cl)c2)Oc2ccc(NC(=O)c3ccncc3)cc2CC1=O,.,.,.,.,-1,.
Cc1cccc(Cn2c(C(=O)OC(C)C)cc3c2ccn3C)c1,13,1,54*,3,-1,-7
Cn1nc([N+](=O)[O-])nc1Sc1nnc(-c2ccccc2)o1,56*,0,1,-1,0,11
Oc1ccccc1N=Nc1ccccc1O,42,32*,-1,2,.,11
C[C@@H]1CCCCO[C@H](CN(C)C(=O)c2ccccc2)[C@H](C)CN([C@@H](C)CO)C(=O)c2cc(NC(=O)Nc3ccc(F)cc3)ccc2O1,.,.,.,.,-4,.
CCN1CCCC1CN(Cc1cc2c(C)cc(C)cc2[nH]c1=O)C(=O)NC1CCCCC1 (stereo not drawn),-4,-1,27,1,.,59*
N#CC(C#N)=Cc1ccc(-c2ccccc2F)o1,.,-1,-6,5,.,149*
O=C(NCC1CC1)[C@@H]1[C@@H](CO)[C@@H]2Cn3c(ccc(-c4ccccc4)c3=O)[C@@H]2N1Cc1cocn1,.,.,.,.,0,.
CC(C)C(=O)NNC(=O)CC(=O)Nc1ccccc1C(=O)O,-12,40*,10,1,.,-2
COc1ccc(NC(=O)N(C)C[C@H]2Oc3c(NC(=O)Nc4ccc(C(F)(F)F)cc4)cccc3C(=O)N([C@@H](C)CO)C[C@H]2C)cc1,.,.,.,.,-2,.
Cc1ccccc1NS(=O)(=O)c1nnc(NC(=O)c2ccc(Cl)cc2)s1,5,0,-1,7,-1,-1
C[C@H]1CN([C@@H](C)CO)C(=O)c2cc(NS(=O)(=O)c3ccc(F)cc3)ccc2O[C@@H]1CN(C)S(=O)(=O)c1ccccc1,.,.,.,.,-5,.
COc1ccc(C(=O)Nc2nc(-c3cccs3)cs2)cc1,-7,16,-2,7,2,-5
Cc1ccc(S(=O)(=O)NCC[C@@H]2CC[C@H](NS(=O)(=O)c3ccccc3Cl)[C@@H](CO)O2)cc1,.,.,.,.,4,.
COc1ccc(Nc2nc3ccccc3nc2-n2nc(C)cc2C)cc1,5,0,-7,-5,-10,178*
CCC(=O)N1C[C@@H](O)COC[C@H]2O[C@H](CC(=O)N3CCCCC3)CC[C@@H]21,.,.,.,.,-2,.
C[C@@H]1CCCCO[C@@H](CN(C)S(=O)(=O)c2ccccc2)[C@H](C)CN([C@H](C)CO)C(=O)c2cc(NC(=O)c3ccccc3)ccc2O1,.,.,.,.,-2,.
COC(=O)c1c(-c2ccccc2)csc1NC(=O)c1c(-c2ccccc2)noc1C,24,3,27,3,4,-10
CCN1C(=O)C(=Cc2cccc(OC)c2Oc2ccc([N+](=O)[O-])cc2[N+](=O)[O-])SC1=S,94*,-2,-4,3,-1,2
COc1ccccc1S(=O)(=O)N[C@@H]1C=C[C@@H](CC(=O)N2CCN(C)CC2)O[C@@H]1CO,.,.,.,.,0,.
